Assay results reported in PubChem BioAssay AID488862 (Broad Institute, 2010).
Values joined by “and” are separate entries in the source; they are usually repeats but may differ in a detail not shown here. Equal values may be shown once. Among all 340,000 compounds or so, about 1,200 (0.35%) were called active. No stated cut-off is given here; in the data, active means inhibition above about 52%; inactive means the rest. This excerpt belongs to a sample that is enriched for actives.

Assay: inhibition of PrP 5' UTR reporter expression (AID 488862); further: 0 = median of the neutral control wells
Details: cell-based PrP 5' UTR mRNA reporter, plate reader; active compounds read high; concentration not given here

Row | SMILES | inhibition
1 | CC1CCc2sc(C(=O)N/N=C/C3CCCCC3)cc2C1 (configuration not stated) | 1.9% (inactive)
2 | O=C(OCC(=O)N1CCN(C(=O)c2ccco2)CC1)c1c(Cl)cccc1Cl | -17% (inactive)
3 | Cc1nonc1C(=O)N/N=C/c1ccc(O)cc1 | -28.8% (inactive)
4 | Cc1ccsc1C(=O)OCC(=O)c1cc(C)n(CC2CCCO2)c1C (configuration not stated) | 78.7% (active)
5 | CN(C)CCN(C(=O)C1CCCCC1)c1nc2cc3c(cc2s1)OCO3 | -8.29% (inactive)
6 | CS(=O)(=O)N(CC(=O)N1CCCCCC1)c1cccc(Cl)c1Cl | -24.3% (inactive)
7 | Cc1ccc(/C=C2/SC(=S)N(CCC(=O)NCCCN3CCOCC3)C2=O)cc1 | -12.2% (inactive)
8 | Cc1ccc(C(=O)N/C(=C\c2ccc(F)cc2)C(=O)NCCN2CCOCC2)cc1 | -18.5% (inactive)
9 | CCCc1ccc(OCC(O)CN2CCN(C(=O)OCC)CC2)cc1 (configuration not stated) | -12.3% (inactive)
10 | COc1ccc(CCC(=O)Nc2ccc(Cl)c(S(=O)(=O)N3CCOCC3)c2)cc1OC | -6.15% (inactive)
11 | COc1cc(OC)cc(C(=O)N[C@H](C(=O)NNC(=O)c2ccc(Br)cc2)C(C)C)c1 | -12.3% (inactive)
12 | COC1C(O)C(C)OC(OC2CCC3(C=O)C(CCC4C3CCC3(C)C(C5=CC(=O)OC5)CCC43O)C2)C1O (configuration not stated) | 89.8% (active)
13 | Cc1ccc(/C=N/NC(=O)COc2ccccc2-c2ccccc2)cc1 | 70% (active)
14 | Cc1ccc(S(=O)(=O)NCCSc2ccccc2)cc1[N+](=O)[O-] | -22.1% (inactive)
15 | COc1ccc(Cl)cc1NC(=O)[C@@H]1CCCN1C(=O)c1cccs1 | -9.55% (inactive)
16 | CC1Cc2ccccc2N1C(=O)c1cc2sccc2n1Cc1ccccc1 (configuration not stated) | 59.8% (active)
17 | COc1ccc(C(=O)N[C@H](C(=O)NCc2ccccc2)C(C)C)cc1 | -2.13% (inactive)
18 | CN1CCN(c2ccc([N+](=O)[O-])c(Sc3nc4ccccc4[nH]3)c2)CC1 | -6.9% (inactive)
19 | COc1ccc(C(=O)Nc2cccc(/C=C(/CCC(=O)O)c3nc4ccccc4s3)c2)cc1 | -8.9% (inactive)
20 | O=C1Nc2cc(C(=O)N3CCN(c4ccc(F)cc4)CC3)ccc2NC1CSCc1cccc(F)c1 (configuration not stated) | -17.6% (inactive)
21 | NS(=O)(=O)c1ccc(CNC(=O)c2ccc(Cl)cc2[N+](=O)[O-])cc1 | -4.62% (inactive)
22 | Cc1ccc(-c2cc(N)on2)cc1 | -33% (inactive)
23 | Cn1c(-c2ccccc2)c[n+]2c1CCCCC2 | -9.16% (inactive)

Row | SMILES | inhibition
24 | CC(C)c1ccc(/C=C/C(=O)NCCCN2CCOCC2)cc1 | -9.62% (inactive)
25 | CC(=O)c1ccc(Oc2cc(C)nc(-n3nc(C)cc3C)n2)cc1 | 63.6% (active)
26 | O=C(Nc1ccc2c(c1)OCO2)C1CC1(Cl)Cl (configuration not stated) | -8.25% (inactive)
27 | COc1cccc(-n2c(=S)[nH]c3c(oc4ccccc43)c2=O)c1 | -5.49% (inactive)
28 | COc1ccc(CCNS(=O)(=O)c2ccc(Cl)s2)cc1OC | 6.31% (inactive)
29 | CC1(C)O[C@@H]2[C@H](O1)[C@@H](COS(=O)(=O)O)O[C@H]2n1cnc2c(=O)[nH]cnc21 | -8.78% (inactive)
30 | CCOC(=O)c1ccc(NC(=O)C2CC(=O)Nc3nc4ccccc4n32)cc1 (configuration not stated) | -13.3% (inactive)
31 | CCOc1cc(NS(=O)(=O)c2ccc(OC)cc2)c(OCC)cc1NC(C)=O | 64.1% (active)
32 | C=CCOc1ccc(/C=C2\SC(=S)N(CCC(=O)O)C2=O)cc1 | 79.7% (active)
33 | Cc1cc(NC(=O)CCC(=O)N(CC(=O)NC2CCCC2)c2ccc(F)cc2)no1 | -5.73% (inactive)
34 | CC12CCC3C(CCC4CC(=O)CCC43C)C1CC(=NO)C2=O (configuration not stated) | 52% (active)
35 | CCOC(=O)c1c(/N=C/c2cc(C)ccc2O)sc2c1CCC2 | -12.5% (inactive)
36 | COC(=O)c1ccccc1NC(=O)CN(Cc1ccccc1)S(C)(=O)=O | -21.1% (inactive)
37 | CCCCNS(=O)(=O)CCNCc1ccccc1OC | 60.7% (active)
38 | Cc1cccc([C@H]2[C@@H]3C=CC[C@@H](C)[C@@H]3C(=O)N2Cc2ccccc2)c1 | -11.5% (inactive)
39 | O=C(CCc1ccccc1)NCCc1cccs1 | -25.9% (inactive)
40 | CC(C)(C)C1CCC(C(=O)Nc2cccnc2)CC1 (configuration not stated) | -7.89% (inactive)
41 | O=C(O)c1cccnc1NC1CCCC1 | -17.1% (inactive)
42 | COc1ccccc1CNS(=O)(=O)c1ccc(C)cc1 | -15.1% (inactive)
43 | O=C(c1cccs1)n1nc(NCc2ccccc2)nc1NCc1ccccc1 | -11.8% (inactive)
44 | O=C(c1ccc(Cl)nc1)N1CCN(S(=O)(=O)c2ccc3c(c2)OCCO3)CC1 | -18.9% (inactive)
45 | CCCCN(C(=O)CCNC(=O)NC12CC3CC(CC(C3)C1)C2)c1c(N)n(CCCC)c(=O)[nH]c1=O | 9.19% (inactive)
46 | CCc1nn(CCCN2CCN(c3cccc(Cl)c3)CC2)c(=O)n1CCOc1ccccc1 | -17.3% (inactive) and 2.12% (inactive)

Row | SMILES | inhibition
47 | COc1cccc(CN(C)C(=O)CC23CC4CC(CC(C4)C2)C3)c1OC | -23.4% (inactive)
48 | CC(C)(C)C1CCc2c(sc3nc(SCC(N)=O)nc(N)c23)C1 (configuration not stated) | 67.4% (active)
49 | Cc1nc2nc(COc3ccccc3)[nH]n2c(=O)c1Cc1ccccc1 | -6.88% (inactive)
50 | CCOC(=O)C1=C(N)N(c2ccc(C)cc2)C2=C(C(=O)CCC2)C1c1cccs1 (configuration not stated) | -23.6% (inactive)
51 | COc1cccc2c1OCC1COc3c(c(=O)n(C)c(=O)n3C)C21 (configuration not stated) | -23.4% (inactive)
52 | COc1cc(SC)ccc1C(=O)N(Cc1ccccc1)c1ccccc1 | -4.63% (inactive)
53 | O=C(CSC1c2ccccc2-c2ccccc21)N/N=C/c1ccccc1 | 9.76% (inactive)
54 | Cc1ccsc1C(=O)OCC(=O)Nc1cccc(F)c1 | -13.8% (inactive)
55 | CCOC(=O)c1cc2sccc2n1Cc1ccc(C#N)cc1 | -13.3% (inactive)
56 | COc1ccc(C(=O)Nc2cc(C)c(NC(=O)c3ccccc3OC)cn2)cc1 | -9.89% (inactive)
57 | O=C(CSc1ncnc2sccc12)N1CCN(C(=O)c2cccs2)CC1 | 87.3% (active)
58 | Cc1cc(Nc2ccccc2)n(C(=O)c2ccc(N)cc2)n1 | 67.9% (active)
59 | C=C(C)CSc1nc(N)c2c3c(sc2n1)CCC3 | -92.1% (inactive)
60 | Cc1c(CN2CCCC(C(=O)c3cccc(Cl)c3)C2)c(=O)n(-c2ccccc2)n1C (configuration not stated) | -12.1% (inactive)
61 | CN(C)C(=O)c1cc(Br)ccc1Cl | -23.2% (inactive)
62 | Cc1cc(C)nc(/N=C2\NC(=O)CC(C(=O)O)N2c2ccc(Cl)cc2Cl)n1 (configuration not stated) | -13.6% (inactive)
63 | COc1ccc(/C=C/c2noc(-c3ccccc3OC(C)=O)n2)cc1 | -28.8% (inactive)
64 | O=C(C1=C[C@H](c2coc3ccccc3c2=O)C[C@H](OCc2ccc(CO)cc2)O1)N1CCN(Cc2ccccc2)CC1 | 81.9% (active)
65 | Clc1ccc2nc(-c3ccccc3)nc(C(Cl)Cl)c2c1 | 92.7% (active)
66 | COc1ccc(NS(=O)(=O)c2ccc3oc(SCC(N)=O)nc3c2)cc1 | -11.7% (inactive)
67 | Cc1nc(C(=O)NCc2ccccc2)sc1C1(C)CC(c2cccnc2)=NO1 (configuration not stated) | -16.5% (inactive)
68 | O=C(Nc1ccc([N+](=O)[O-])cc1)OCCc1ccccn1 | -55.9% (inactive)
69 | Cc1ccc(C)c(NC(=O)COC(=O)c2nn(C)c(=O)c3ccccc23)c1 | -7.85% (inactive)

Row | SMILES | inhibition
70 | Oc1ccccc1N1CCN(C(=S)NCc2ccccc2)CC1 | -14.6% (inactive)
71 | O=C(NNC(=O)c1ccccc1O)c1ccccc1O | 58.9% (active)
72 | COC(=O)c1cc(S(=O)(=O)NC2CCN(Cc3ccccc3)CC2)cn1C | -8.61% (inactive)
73 | O=C(CN1C2CCC1CC(NC(=O)C1CC1)C2)NCc1ccccc1 (configuration not stated) | -21.6% (inactive)
74 | CCCn1nc(NS(=O)(=O)c2ccccc2)c2cc3cc(C)ccc3nc21 | -7.37% (inactive)
75 | COc1ccccc1Nc1nnc(SC(C)C(=O)NC2CC2)s1 (configuration not stated) | 2.27% (inactive)
76 | COc1ccccc1C1C2=C(COC2=O)Nc2cc3c(cc21)OCO3 (configuration not stated) | 65.7% (active)
77 | O=C(NC(=S)Nc1ccc(Cl)cc1Cl)C1CC1 | -42.6% (inactive)
78 | CCn1c(SCC(=O)NC2CC2)nnc1-c1ccccc1OC | 3.39% (inactive)
79 | Cc1ccc(C(c2sc3nc(C)nn3c2O)N2CCN(c3ccccc3)CC2)cc1 (configuration not stated) | -16.6% (inactive)
80 | Cc1ccc(CCC(=O)Nc2ncc(Cc3cc(Cl)ccc3Cl)s2)o1 | 78% (active)
81 | OCCC1CN(Cc2ccc3nsnc3c2)CCN1C1CCCC1 (configuration not stated) | -10% (inactive)
82 | Cc1cc(C(=O)CCC(=O)NNC(=O)c2ccccc2O)c(C)s1 | 4.28% (inactive)
83 | O=C1/C(=C/c2ccc(F)cc2)SC(=S)N1CCCC(=O)N1CCCCC1CCO (configuration not stated) | -14.7% (inactive)
84 | O=S(=O)(c1ccc(Br)cc1)c1nc(-c2ccccc2)oc1N1CCOCC1 | -6.56% (inactive)
85 | CC1(C)C[C@H]2C3=CCC4[C@@]5(C)CC[C@H](O)[C@](C)(CO)C5CC[C@@]4(C)[C@]3(C)C[C@@H](O)[C@@]2(CO)[C@@H](O)[C@@H]1O (some centres not stated) | -7.8% (inactive)
86 | O=C(CSc1cccc[n+]1[O-])NCCCc1ccccc1 | -19.4% (inactive)
87 | COc1cc(C=NNC(=O)c2cccnc2)ccc1OC(=O)c1ccccc1F | -15.7% (inactive)
88 | CC(C)C(NC(=O)OCc1ccccc1)C(=O)OCC(=O)N1C(C)CCCC1C (configuration not stated) | -20.8% (inactive)
89 | C/C(=N\Nc1nncc2ccccc12)c1ccc(Cl)c([N+](=O)[O-])c1 | -45.7% (inactive)
90 | COc1ccc(C(=O)Nc2cccc(NC(=O)c3ccc(OC)cc3OC)n2)c(OC)c1 | -7.03% (inactive)
91 | O=C(COC(=O)c1ncc(Cl)c(Cl)c1Cl)NCc1cccs1 | -15.5% (inactive)
92 | CCc1cc2c(N3CCN(c4nnc(CC)s4)CC3)ncnc2s1 | 2.26% (inactive)
